# Test system: H9c2
# Assay: cardiomyocyte survival under oxidative or metabolic stress – cell-based, panel, H9c2 and HL-1, ATP luminescence, set 2, SAR follow-up (AID 651871);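 also: cells exposed to stressor for 2 h before ATP readout; reference of the scale not given here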
# Conditions: H9c2/HL-1 cardiomyocytes, 2-deoxyglucose stress, with 2-deoxyglucose, run 4, at 39.5 µM (top of the series)
smiles,measurement,value
COc1ccc2c(c1OC)C(=O)N1c3ccccc3C(=O)N(Cc3cccc(Cl)c3Cl)C21 (stereo unspecified),activity (protection/inhibition),71%
